Sampled rows, rich in hits. Any-hit rate of the full collection: about 7.2%.
VLA-4 inh – inhibition in a human VLA-4 binding assay; inhibition, % (about 7 µM as worked out from the volumes in the protocol); AID 2557; P13612; 330,000 tested, 0.2% active; VLA-4 expressing cells, ligand binding flow cytometry; in the data active = inhibition above about 50%
SUMO Mot1 rescue – inhibitors of SUMOylation pathway: yeast Mot1-301 growth rescue; 320,000 tested, 1% active; AID 2716; growth rescue, % at 18.8 µM; S. cerevisiae Mot1-301 growth rescue, ATP luminescence, 38.5C; percent above DMSO median, 100 means doubled;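 active = every valid replicate shows activation above 250% relative to neutral control wells; inactive = the rest, any valid replicate at or below 250%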;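 note: OY570 slx delta 5 strain wells were the positive control but not used for scaling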
Efflux pump inh – inhibitors of Candida antifungal efflux pumps expressed in yeast | S. cerevisiae Candida pump triplex, Nile Red efflux | inhibition, % at 10 µM | 330,000 tested, 0.44% active;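 active = plate passing quality check with inhibition over a set limit, or well fluorescence over plate mean plus 4 SD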;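 note: Nile Red retained in pooled yeast measured as flow cytometry median fluorescence; 0% = buffer negative control and 100% = Enniatin B positive control; higher means more Nile Red kept so more efflux inhibition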
ALR inh – inhibitors of human sulfhydryl oxidase ALR; purified ALR, DTT oxidation, H2O2 HRP-luminol luminescence; inhibition, % (test concentration not listed); 290,000 tested, 3.8% active;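 active = mean replicate inhibition above about 79%, with every replicate also reaching it, limit read from the data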
Target sequence (P55789 whole entry, looked up): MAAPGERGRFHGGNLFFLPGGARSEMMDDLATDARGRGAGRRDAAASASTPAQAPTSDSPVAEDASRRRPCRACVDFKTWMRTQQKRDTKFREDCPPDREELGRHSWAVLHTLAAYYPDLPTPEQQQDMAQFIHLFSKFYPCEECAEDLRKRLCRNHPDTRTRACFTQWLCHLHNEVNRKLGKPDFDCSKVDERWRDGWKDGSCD
Bfl-1 A1 inh – inhibitors of the anti-apoptotic protein A1, read as caspase activation. MEF A1-2A-BIM cells, Caspase-Glo 3/7 luminescence, 3 h; percent of clofoctol response, vehicle zero. caspase activation, % (concentration not given with the values). 330,000 tested, 0.066% active;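 active = over half of replicate activation scores above 10%, or exactly half above 10 with the replicate mean above 10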
AHR act – activators of human aryl hydrocarbon receptor; P35869; AHR-responsive luciferase reporter cells, luminescence; activation, % at 5 µM; 320,000 tested, 2.5% active; AID 2796; in the data active = activation above about 47%;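 note: 0% = vehicle wells and 100% = reference agonist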
Starred values were filed as active, the others as inactive.

Results for COc1ccc2c3n(nc2c1)CCN=C3c1cc(Cl)c(N)c(Cl)c1 ?
VLA-4 inh: -5.3; SUMO Mot1 rescue: -5.1; Efflux pump inh: 0.0; ALR inh: -46.3; Bfl-1 A1 inh: -0.2; AHR act: 61.3*

How did COc1ccc(/C=C(/C(=O)NCc2ccccc2)c2ccccc2)cc1 do in these assays?
VLA-4 inh: -5.2; SUMO Mot1 rescue: 12.6; Efflux pump inh: 0.1; ALR inh: -16.2; Bfl-1 A1 inh: 0.6; AHR act: 7.7

How did CC(=O)c1c(C)[nH]c(C(=O)Nc2ccc(C)c(C)c2)c1C do in these assays?
VLA-4 inh: -56.1; SUMO Mot1 rescue: 35.2; Efflux pump inh: -0.1; ALR inh: 50.1; Bfl-1 A1 inh: -1.7; AHR act: -16.1

What do the screens show for `O=C1CS/C(=N\C(=O)N2c3ccccc3Sc3ccccc32)N1`?
VLA-4 inh: -44.3; SUMO Mot1 rescue: 13.1; Efflux pump inh: 0.0; ALR inh: 98.9*; Bfl-1 A1 inh: 0.1; AHR act: 1.0

What do the screens show for `COC(=O)c1ccc2c(=O)[nH]c(COC(=O)c3[nH]c(C)c(C(C)=O)c3C)nc2c1`?
VLA-4 inh: -3.3; SUMO Mot1 rescue: -6.5; Efflux pump inh: -0.3; ALR inh: -2.2; Bfl-1 A1 inh: 0.3; AHR act: 1.6

Results for NC1=NC[C@H](Cc2ccccc2)N1CC1CCCCC1 ?
VLA-4 inh: 2.0; SUMO Mot1 rescue: 3.0; Efflux pump inh: -0.1; ALR inh: -7.7; Bfl-1 A1 inh: 0.0; AHR act: 0.4

Results for Cc1ccc(NCc2nnc(SCC(=O)Nc3cc(C)on3)n2C)cc1 ?
VLA-4 inh: 10.9; SUMO Mot1 rescue: -7.2; Efflux pump inh: -0.2; ALR inh: -6.5; Bfl-1 A1 inh: 2.8; AHR act: 5.2

How did O=[N+]([O-])c1ccc(N/N=C/c2c[nH]c3ccccc23)cc1 do in these assays?
VLA-4 inh: inactive; SUMO Mot1 rescue: 10.8; Efflux pump inh: -0.2; ALR inh: -4.9; Bfl-1 A1 inh: 0.0; AHR act: 1.4

Results for CCOC(=O)Cn1c(CN(Cc2ccccc2)Cc2ccccc2)nc2c1c(=O)n(C)c(=O)n2C ?
VLA-4 inh: -6.2; SUMO Mot1 rescue: 7.9; Efflux pump inh: 0.0; ALR inh: -7.2; Bfl-1 A1 inh: 0.2; AHR act: 0.1

What do the screens show for `Cc1csc(=Nc2ccccc2)n1CCCN1CCCC1=O`?
VLA-4 inh: -10.9; SUMO Mot1 rescue: 2.2; Efflux pump inh: 0.0; ALR inh: 98.5*; Bfl-1 A1 inh: -0.3; AHR act: 2.0

How did NC(=O)N/N=C/c1ccccc1OC(=O)c1cc2ccccc2oc1=O do in these assays?
VLA-4 inh: 17.5; SUMO Mot1 rescue: 246.4; Efflux pump inh: 0.1; ALR inh: 9.8; Bfl-1 A1 inh: 0.0; AHR act: 2.7

Results for COc1ccc(C(=O)C(C)OC(=O)c2nc3nccc(C)n3n2)cc1 (stereo not drawn) ?
VLA-4 inh: 7.5; SUMO Mot1 rescue: 108.3; Efflux pump inh: -0.2; ALR inh: 0.2; Bfl-1 A1 inh: 0.4; AHR act: -0.5

Results for Cc1ccc2occ(C3N[C@H](C(=O)O)CS3)c(=O)c2c1 (stereo partly drawn) ?
VLA-4 inh: -9.0; Efflux pump inh: -0.2; ALR inh: 98.8*; Bfl-1 A1 inh: 0.9; AHR act: 10.7

Results for CCC(Sc1nc(C)cc(=O)[nH]1)C(=O)Nc1nc2c(s1)CCCC2 (stereo not drawn) ?
VLA-4 inh: -1.7; SUMO Mot1 rescue: -21.5; Efflux pump inh: 0.4; ALR inh: 23.8; Bfl-1 A1 inh: 0.6; AHR act: 3.5

How did CNC(=S)Nc1cccc(S(=O)(=O)NC2=NCCC2)c1 do in these assays?
VLA-4 inh: -5.2; SUMO Mot1 rescue: -3.0; Efflux pump inh: -0.1; ALR inh: -8.8; Bfl-1 A1 inh: 0.6; AHR act: 1.6

What do the screens show for `CC/C(=N\NC(=O)c1ccc(-c2ccccc2)cc1)C12CC3CC(CC(C3)C1)C2`?
VLA-4 inh: 10.6; SUMO Mot1 rescue: 59.8; Efflux pump inh: -0.1; ALR inh: 98.4*; Bfl-1 A1 inh: -0.4; AHR act: 18.9

What do the screens show for `CCS(=O)CCSc1nc2ccccc2s1` (stereo not drawn)?
VLA-4 inh: -5.9; SUMO Mot1 rescue: -3.2; Efflux pump inh: -0.1; ALR inh: 99.3*; Bfl-1 A1 inh: -0.5; AHR act: 18.1

Results for Brc1ccc(C=Nc2ccc3c(c2)OCCOCCOCCO3)s1 ?
VLA-4 inh: 4.7; SUMO Mot1 rescue: 23.4; Efflux pump inh: 0.4; ALR inh: 89.1*; Bfl-1 A1 inh: 1.4; AHR act: 1.9

Results for CC1CC(C)CN(C(=O)CSCC(=O)Nc2nc(-c3cccs3)cs2)C1 (stereo not drawn) ?
VLA-4 inh: -13.1; SUMO Mot1 rescue: 14.4; Efflux pump inh: -0.1; ALR inh: 98.6*; Bfl-1 A1 inh: -0.1; AHR act: 18.2

How did Cc1cc(C(=O)NN=C2CCCCC2)c2ccccc2n1 do in these assays?
VLA-4 inh: 16.0; SUMO Mot1 rescue: 3.7; Efflux pump inh: -0.1; ALR inh: 84.3*; Bfl-1 A1 inh: -0.5; AHR act: 0.9

Results for Cc1cc(C)nc(SCNC(=O)c2ccccc2)n1 ?
SUMO Mot1 rescue: 10.5; Efflux pump inh: 0.3; ALR inh: 2.4; Bfl-1 A1 inh: -0.3; AHR act: 3.1

Results for COc1ccc(-c2sc3ccc(N4CCOCC4)cc3c2C#CC(C)(C)O)cc1 ?
VLA-4 inh: -1.7; SUMO Mot1 rescue: -19.8; Efflux pump inh: 0.1; ALR inh: -6.5; Bfl-1 A1 inh: -1.9; AHR act: 48.8*

Results for C=CCn1c(O)c(N=Nc2ccccc2)c2ccccc21 ?
VLA-4 inh: 41.8; SUMO Mot1 rescue: -11.3; Efflux pump inh: 0.1; ALR inh: -2.3; Bfl-1 A1 inh: 0.3; AHR act: 37.5

What do the screens show for `CC(C)C(=O)Nc1cccc(-c2cn3ccccc3n2)c1`?
VLA-4 inh: 23.2; SUMO Mot1 rescue: 260.4; Efflux pump inh: -0.1; ALR inh: 0.7; Bfl-1 A1 inh: -0.3; AHR act: 7.9

What do the screens show for `Cn1ccnc1SCc1cn2cc(Br)ccc2n1`?
VLA-4 inh: -1.3; SUMO Mot1 rescue: 254.6; Efflux pump inh: -0.1; ALR inh: 98.6*; Bfl-1 A1 inh: -1.8; AHR act: 12.4

How did Cc1ccc(C(=O)NC(=S)Nc2nc(-c3cccc([N+](=O)[O-])c3)cs2)c(Cl)c1 do in these assays?
VLA-4 inh: 2.2; SUMO Mot1 rescue: 6.1; Efflux pump inh: 0.0; ALR inh: -4.9; Bfl-1 A1 inh: -0.4; AHR act: -0.3
